What was measured:
Conditions in all cases: concentration: 1 μM, replicates: in singlicate; n = 1
PRKCI = test system: PRKCI
PRKCQ = test system: PRKCQ
PRKD1 = test system: PRKD1
PRKD2 = test system: PRKD2
PRKD3 = test system: PRKD3
PRKG1 = test system: PRKG1
PRKG2 = test system: PRKG2
PRKR = test system: T1, PRKR
T1 construct: gene EIF2AK2

PRKX = test system: PRKX
PRP4 = test system: PRP4
PYK2 = test system: T2, PYK2
T2 construct: gene PTK2B

QSK = test system: QSK
RAF1 = test system: RAF1
RET = test system: RET
RIOK1 = test system: RIOK1
RIOK2 = test system: RIOK2
RIOK3 = test system: RIOK3
RIPK1 = test system: RIPK1
RIPK2 = test system: RIPK2
RIPK4 = test system: RIPK4
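Further: KINOMEscan kinase panel screen.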

| SMILES | %Inh (PRKCI) [%] | %Inh (PRKCQ) [%] | %Inh (PRKD1) [%] | %Inh (PRKD2) [%] | %Inh (PRKD3) [%] | %Inh (PRKG1) [%] | %Inh (PRKG2) [%] | %Inh (PRKR) [%] | %Inh (PRKX) [%] | %Inh (PRP4) [%] | %Inh (PYK2) [%] | %Inh (QSK) [%] | %Inh (RAF1) [%] | %Inh (RET) [%] | %Inh (RIOK1) [%] | %Inh (RIOK2) [%] | %Inh (RIOK3) [%] | %Inh (RIPK1) [%] | %Inh (RIPK2) [%] | %Inh (RIPK4) [%] |
| --- | --- | --- | --- | --- | --- | --- | --- | --- | --- | --- | --- | --- | --- | --- | --- | --- | --- | --- | --- | --- |
| NCC(NC(=O)c1cc(-c2cn[nH]c2)c(-c2ccnc3[nH]ccc23)s1)c1ccccc1.O=C(O)C(F)(F)F.O=C(O)C(F)(F)F (centres unmarked) [GSK1325775] | 25 | 90.3 | 0 | 45 | 55 | 84 | 93.6 | 27 | 97.8 | 72 | 0 | 9 | 0 | 18 | 99.4 | 34 | 100 | 19 | 0 | 31 |
| C[C@@H](Oc1cc(-n2cnc3ccc(NC(=O)NC(C)(C)C)cc32)sc1C(N)=O)c1ccccc1Cl [GSK346294] | 0 | 15 | 2 | 14 | 24 | 3 | 15 | 0 | 21 | 43 | 0 | 0 | 0 | 24 | 56 | 0 | 34 | 21 | 14 | 4 |
| Cc1c(Cn2c(C)nn3c(=O)cc(N4CCOC(C)C4)nc23)cccc1C(F)(F)F (centres unmarked) [GSK2344444] | 0 | 0 | 0 | 0 | 22 | 14 | 0 | 0 | 3 | 0 | 0 | 4 | 0 | 1 | 27 | 10 | 0 | 0 | 0 | 7 |
| Cc1c2ccc(N(C)c3ccnc(Nc4cccc(S(N)(=O)=O)c4)n3)cc2nn1Cc1ccccc1.Cl.Cl [GW787226] | 0 | 0 | 0 | 0 | 0 | 0 | 0 | 0 | 0 | 0 | 9 | 0 | 94.5 | 99.9 | 0 | 15 | 0 | 36 | 95.9 | 0 |
| Cc1cccc(Cn2ccn3c(=O)cc(N4CCOCC4)nc23)c1 [GSK2297542] | 14 | 28 | 13 | 7 | 24 | 0 | 9 | 0 | 23 | 1 | 12 | 11 | 7 | 13 | 26 | 29 | 10 | 26 | 11 | 7 |
| O=C1NC(=O)C(N2CCc3ccccc32)=C1c1cccc(Cl)c1 [SB-408010] | 1 | 29 | 4 | 6 | 3 | 0 | 0 | 0 | 0 | 8 | 12 | 0 | 0 | 4 | 5 | 0 | 30 | 0 | 0 | 0 |
| COc1cc2c(cc1OCCN1CCN(C)CC1)ncc1c3ccc(C#N)cc3[nH]c21 | 22 | 17 | 0 | 0 | 10 | 0 | 13 | 30 | 19 | 79 | 2 | 67 | 0 | 29 | 93.1 | 24 | 85 | 14 | 49 | 15 |
| O=c1cc(N2CCOCC2)nc2n(Cc3cccc(Cl)c3Cl)c(C3CC3)nn12 [GSK2358994] | 4 | 0 | 13 | 0 | 17 | 14 | 0 | 0 | 0 | 0 | 0 | 0 | 0 | 8 | 13 | 25 | 37 | 0 | 0 | 16 |
| Cl.Nc1ncnc2occ(-c3ccc(NC(=O)Nc4cc(C(F)(F)F)ccc4F)cc3)c12 [SB-707548] | 25 | 15 | 0 | 20 | 29 | 11 | 7 | 28 | 9 | 8 | 19 | 0 | 78 | 100 | 0 | 0 | 22 | 96 | 42 | 2 |
| COc1cc(Nc2nccc(N3CCC(NC(=O)c4cccc(NC(C)=O)c4)C3)n2)cc(OC)c1OC (centres unmarked) [GSK1379754] | 0 | 24 | 0 | 0 | 0 | 15 | 0 | 0 | 27 | 20 | 14 | 0 | 0 | 29 | 82 | 5 | 61 | 0 | 0 | 28 |

— publication PMC5540273 (PLoS ONE, 2017)
